Target: Protein kinase C gamma type (Homo sapiens) (UniProt P05129)
Details: at 0.1 µM
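Further: values are mean percent inhibition of PKC gamma.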

Point of comparison: `NS(=O)(=O)c1ccc(-c2cc3ccncc3cc2OCc2ccccc2)cc1`, inhibition 1.21%. Against it:
- CN(C)CCCn1c(-c2nonc2N)nc2cnccc21 — higher, 4.42%
- CN(c1ccc(NC(=O)Nc2ccc(OC(F)(F)F)cc2)cc1)c1ccnc(Nc2cccc(S(N)(=O)=O)c2)n1 — higher, 2.48%
- O=C(Nc1ccc(Oc2ccc3[nH]c(NC(=O)c4ccco4)nc3c2)cc1)Nc1cc(C(F)(F)F)ccc1F — higher, 2.16%
- c1ccc(Cc2nc3ccc(Nc4ncnc5ccccc45)cc3[nH]2)cc1 — higher, 1.69%
- C[C@@H](Oc1cc(-n2cnc3ccc(OCC4CCN(C)CC4)cc32)sc1C(N)=O)c1ccccc1C(F)(F)F — higher, 3.29%
- Nc1nccc(-c2c(-c3ccc(F)cc3)nn3cc(C(F)(F)F)ccc23)n1 — lower, -1.38%
- NC(=O)c1cccc(Nc2nccc(Nc3cccc(F)c3)n2)c1 — higher, 2.94%
- Nc1nccc(C#Cc2cncnc2Nc2ccc(OCc3cccc(F)c3)c(Cl)c2)n1 — higher, 5%
- NC(=O)c1sc(-n2cnc3ccccc32)cc1OCc1ccccc1Br — higher, 1.38%
- CN(C)c1cc2c(Nc3ccc4c(cnn4Cc4ccccc4)c3)ncnc2cn1 — lower, 0.1%
- Nc1ccc(C#Cc2cncnc2Nc2ccc(OCc3cccc(F)c3)c(Cl)c2)cc1 — lower, -0.9%
- FC(F)(F)c1ccc(-c2nn3ncccc3c2-c2ccnc(Nc3ccc4c(c3)OCCO4)n2)cc1 — higher, 5.17%
- Cc1cc(-c2ccccn2)cc(C)c1/C=C/c1cncc(-c2nn[nH]n2)c1 — higher, 1.57%
- CCn1c(-c2nonc2N)nc2c(C#CC(C)(C)O)nc(OCCNC)cc21 — lower, -2.02%
- Oc1cccc(-c2nc(-c3ccccc3)[nH]c2-c2ccncc2)c1 — higher, 2.86%

Source: ChEMBL document CHEMBL1961873, “Compounds: GSK PKIS; Assays: Nanosyn kinase panel” (2012)
